From PubChem BioAssay (NCI)
This is part of a sample that, as a whole, favours compounds with a hit. Of some 83,000 tested, about 20% had one in any assay.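 The test compound was applied at a single concentration to cells in 96-well plates for 48 hours, and percent growth was recorded.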 A number with no mark means an inactive call. The source made the active and inactive calls. Rule for the calls: active = growth percent below 10; inactive = the rest.

Tests used:
Experiment in all cases: NCI-60 one-dose screen, 48 h (100 = growth as untreated, 0 = no growth, -100 = all killed)
Conditions in all cases: 10 µM unless noted
HCT-15 colon = tested on: HCT-15 colon
HT29 colon = tested on: HT29 colon
SNB-75 CNS = tested on: SNB-75 CNS
SNB-19 CNS = tested on: SNB-19 CNS
U251 CNS = tested on: U251 CNS
UACC-62 melanoma = tested on: UACC-62 melanoma
LOX IMVI melanoma = tested on: LOX IMVI melanoma
SK-MEL-28 melanoma = tested on: SK-MEL-28 melanoma
SK-MEL-5 melanoma = tested on: SK-MEL-5 melanoma
PC-3 prostate = tested on: PC-3 prostate

Structure (SMILES)	growth (HCT-15 colon)	growth (HT29 colon)	growth (SNB-75 CNS)	growth (SNB-19 CNS)	growth (U251 CNS)	growth (UACC-62 melanoma)	growth (LOX IMVI melanoma)	growth (SK-MEL-28 melanoma)	growth (SK-MEL-5 melanoma)	growth (PC-3 prostate)
COc1ccc(S(=O)(=O)N2CCCCCC2)cc1NC(=O)c1[nH]c(C)c2c1CCCCC2=O	12.8%	16.8%	4.93% (active)	38.2%	29.9%	15.8%	-33.6% (active)	49.8%	–	–
C=CCSSc1ncnc2c1ncn2C1OC(CO)C(O)C1O (stereo not given)	47.9%	28.6%	39.7%	88.1%	80%	18.4%	8.74% (active)	109%	61.1%	–
O=C1c2ccccc2C(=O)c2c1ccc1[nH]c(-c3cccs3)nc21	89.8%	107%	98.9%	100%	72.7%	85.5%	79.2%	127%	–	–
Cc1cc(C)nc(SC2=C(Nc3cccc(Cl)c3C)C(=O)N(Cc3ccccc3)C2=O)n1	51.6% [30 µM]	30.2% [30 µM]	50.5% [30 µM]	71.9% [30 µM]	49.4% [30 µM]	56.2% [30 µM]	59% [30 µM]	85.1% [30 µM]	64.3% [30 µM]	–
O=C(COc1ccc(/C=C2\CSc3ccccc3C2=O)cc1)Nc1nccs1	84.6%	74.7%	87.8%	82.1%	83%	85.5%	-28.3% (active)	124%	142%	–
Cn1c(=O)[nH]c(=O)c2nc(CCC(=O)NCCC(=O)O)c(=O)[nH]c21	106%	106%	89%	104%	98.2%	105%	98.6%	103%	–	–
CN(C)c1ccc(N=Nc2ccc(Br)cn2)c(O)c1	28.3%	21.9%	39.1%	19.6%	11.4%	-45.3% (active)	6.61% (active)	29.9%	–	–
O=C(CN(C(=O)Cn1c(=O)n2nnnc2c2ccccc21)c1ccccc1C(F)(F)F)Nc1ccc(C(F)(F)F)cc1	102%	110%	91%	95.6%	99.1%	101%	98.9%	108%	–	–
O=C1/C(=C/c2ccccc2)SC(=S)N1CCc1ccc(O)cc1	100%	102%	81.1%	90.4%	97.3%	77%	89.2%	103%	97%	–
O=[N+]([O-])c1cnc(N2CCN(CC3CC3)CC2)nc1N1CCN(CC2CC2)CC1	96%	87%	81%	100%	98.4%	110%	99.6%	91.3%	–	–
Nc1ccn(-c2ccc(Br)cc2)c(=O)n1	119%	125%	76.7%	140%	104%	106%	105%	137%	119%	–
CC(=O)O[C@H]1CC[C@]2(C)[C@H]3CC=C4[C@@H]5CC(C)(C)CC[C@]5(C(=O)NCCNCCNCCN)CC[C@@]4(C)[C@]3(C)CC[C@H]2C1(C)C	-74.8% (active)	-47.7% (active)	71%	92.6%	–	93.9%	-98.9% (active)	93.1%	90.7%	38.9%
CN1CCN(c2nc(NCCCNc3ccnc4cc(Cl)ccc34)c3ccccc3n2)CC1	52.7%	6.44% (active)	79.6%	45.4%	2% (active)	-65.7% (active)	-43.8% (active)	-48.5% (active)	–	–
N#C/C(=C\c1ccc(-c2cc(C(F)(F)F)ccc2Cl)o1)c1nc(-c2ccco2)cs1	103%	101%	70%	95.2%	–	78.9%	99.5%	108%	97.5%	99.5%
N#CCCN=Nc1c(O)[nH]c2ccc([N+](=O)[O-])cc12	102%	101%	70.5%	100%	–	93.2%	90.3%	112%	99.2%	99.7%
CCOC(=O)c1sc(Nc2ccc(Cl)cc2)nc1C	13.1%	4.65% (active)	-11.2% (active)	37%	13.5%	–	9.91% (active)	–	–	–
N#Cc1c(-c2ccc(Cl)cc2)nc(N/N=C/c2cccc(Br)c2)nc1N1CCOCC1	8.41% (active)	29%	76.8%	107%	–	92.6%	79.8%	99.5%	85.6%	61.2%
O=C(/C=C/c1cccc([N+](=O)[O-])c1)c1ccc(O)c(CN2CCN(c3cc4c(cc3F)c(=O)c(C(=O)O)cn4C3CC3)CC2)c1	-40.1% (active)	-23.6% (active)	31.1%	47.2%	–	53%	-93.5% (active)	46.4%	46.1%	18.4%
Nc1ccc(-c2cc3c(Nc4ccc(Oc5cccc(C(F)(F)F)c5)c(Cl)c4)ncnc3s2)cc1	44.6%	64%	78.1%	89.8%	79%	81.9%	50.1%	83.1%	–	–
COc1cc(C(=O)/C=C/c2cccnc2Nc2ccc(Cl)cc2)cc(OC)c1OC	-45.9% (active)	-55.1% (active)	-74.7% (active)	-80.5% (active)	-95.3% (active)	-67% (active)	-65.5% (active)	-80.4% (active)	–	–
O=C(Cn1cccc(Nc2ccccc2)c1=O)Nc1ccccc1	101%	106%	84.9%	97.1%	97.8%	93.6%	–	104%	–	–
O=C(N/N=C/c1c[nH]c2ccccc12)c1cc(-c2ccccc2)on1	71.2%	102%	67%	89.8%	–	62.8%	56.3%	106%	91.3%	88%
COc1cccc(-c2nc3sccn3c2-c2ccnc(NCCCNS(=O)(=O)c3cccc(Cl)c3)c2)c1	28.7%	54.5%	51.8%	66.3%	–	-7.03% (active)	35.6%	67.4%	-12.5% (active)	21.7%
Cc1ccc(/C=C2\SC(=S)N(CC(=O)NCCCN3CCOCC3)C2=O)cc1	96.3%	109%	87.2%	94.5%	100%	99.7%	91.7%	100%	–	–
O=C1C=C(O)C(=O)C(CC2=C(O)C(=O)C=C(O)C2=O)=C1O	105%	107%	83.5%	112%	102%	103%	89.9%	110%	–	–
CCCCCCN(CCCCCC)C(=N)c1ccnc2ccccc12	65.9%	8.96% (active)	57.6%	84.1%	63.9%	81.3%	30%	88.4%	–	–
O=C1CC[C@H](c2ccc(O)c3c2C(=O)[C@@H]2O[C@@H]2C3=O)c2cccc(O)c21	42.5%	-17.2% (active)	81.3%	92%	78.7%	39.4%	-62.6% (active)	-7.72% (active)	–	–
CSc1ccc(SC2c3ccc(C)cc3Oc3nc(N)c(C#N)c(N)c32)cc1 (stereo not given)	-74.3% (active)	-65.1% (active)	-36.4% (active)	-96% (active)	-90.8% (active)	-75.1% (active)	-92.6% (active)	-86.7% (active)	–	–
Clc1ccc2c(NCCCCNc3nc(N4CCCCC4)nc4ccccc34)ccnc2c1	-38.2% (active)	-14.2% (active)	-59.5% (active)	18.6%	-32.9% (active)	-86.9% (active)	-73.8% (active)	-71.1% (active)	–	–
c1ccc(-c2c(-c3ccccc3)[n+](Cc3ccc4ccccc4c3)c(-c3ccc(-c4nc5ccccc5s4)cc3)n2Cc2ccc3ccccc3c2)cc1	-91.5% (active)	-85.5% (active)	-78.8% (active)	-97.6% (active)	–	-75.2% (active)	-98.3% (active)	-88.3% (active)	-98.3% (active)	-88.8% (active)
